RPL19A TOR yeast = yeast TOR pathway RPL19A-GFP modulation. S. cerevisiae RPL19A-GFP strain, flow cytometry, 3 h; active compounds read low. 0.3% of 330,000 active. AID 2025. percent response vs DMSO, % at 10 µM;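 active = percent response vs DMSO below 50%; inconclusive = fewer than 70 events counted for the yeast strain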;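 note: median channel GFP fluorescence of the barcoded RPL19A-GFP strain; ratio of sample median GFP to plate DMSO average so 100% = DMSO; lower means less RPL19A-GFP as with rapamycin TOR inhibition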
MEP2 TOR yeast = alters MEP2-GFP fluorescence in TOR pathway yeast screen | S. cerevisiae MEP2-GFP strain, flow cytometry GFP, 3 h; 100% = DMSO control level | GFP response vs DMSO, % at 10 µM | 0.51% of 330,000 active | AID 2016;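 active = GFP response versus DMSO above a set limit, roughly screen mean plus 3 SD, cut at about 180% in these data; inconclusive = fewer than 70 cells counted for a yeast strain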;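 note: median GFP fluorescence of the barcode-gated MEP2-GFP cells per well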
LAP4 TOR yeast = alters LAP4-GFP fluorescence in TOR pathway yeast screen | S. cerevisiae LAP4-GFP multiplex, flow cytometry GFP, 3 h; median GFP as percent of DMSO wells | GFP response vs DMSO, % at 10 µM | 0.34% of 320,000 active | AID 2023;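 active = GFP response vs DMSO above a set limit, about the screen mean plus 3 SD, cut at about 150% in these data; inconclusive = under 70 cell events counted for the yeast strain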
AGP1 TOR yeast = yeast TOR pathway AGP1-GFP modulation. GFP response vs DMSO, % at 10 µM. S. cerevisiae AGP1-GFP multiplex flow cytometry, 3 h; GFP as percent of DMSO wells. 0.02% of 320,000 active;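 active = GFP response relative to DMSO above a set limit, near screen average plus 3 SD, cut at about 150% in these data; inconclusive = fewer than 70 cells counted for the yeast strain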;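 note: median GFP channel fluorescence of the gated AGP1 strain per well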
CIT2-GFP yeast = alters CIT2-GFP fluorescence in TOR pathway yeast screen. 0.065% of 320,000 active. GFP response vs DMSO, % at 10 µM. S. cerevisiae CIT2-GFP strain, flow cytometry, 3 h; 100 means same as DMSO wells. AID 2029;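 active = GFP response relative to DMSO above a set limit, near the screen mean plus 3 SD, cut at about 150% in these data; inconclusive = Fewer than 70 cells measured for a yeast strain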;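 note: ratio of well median GFP fluorescence to mean of DMSO wells on the plate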
Starred values were filed as active, the others as inactive; u = inconclusive; x = no result shown; [ ] = another dose, or the depositor's remark. Only some compounds are listed: those with a hit (about 0.93% of all), similar ones and a draw of the others.

SMILES	RPL19A TOR yeast	MEP2 TOR yeast	LAP4 TOR yeast	AGP1 TOR yeast	CIT2-GFP yeast
O=C(Nc1nc(-c2ccc(S(=O)(=O)N3CCCCCC3)cc2)cs1)c1cccs1	71	212*[may fluoresce violet]	89	22	u
COc1ccccc1C1C2=C(CC(C)(C)CC2=O)N(CC(=O)O)C2=C1C(=O)CC(C)(C)C2	54	239*	92	77	94
O=C1c2cccc3cccc(c23)C(=O)N1c1nccs1	89	95	84	91	94
Cc1ccc(NS(=O)(=O)c2cccc(C(=O)NCC3CCCO3)c2)cc1 (stereo not drawn)	96	99	100	109	104
CC(C(=O)NCc1ccco1)n1ccc2cc(S(=O)(=O)N3CCCCC3)ccc21 (stereo not drawn)	108	105	101	111	112
O=C(O)C1CCN(S(=O)(=O)c2cccc3nonc23)CC1	97	107	98	96	96
Nc1cccc2c1C(=O)N(C(=O)c1ccco1)C2=O	94	109	112	101	110
CCN(CC)C(=S)SCC(=O)c1ccccc1	100	95	111	97	x
COc1ccc(NC(=O)CCc2nnc3ccc(N4CCC(C)CC4)nn23)cc1OC	92	96	85	90	94
CCOc1ccc(S(=O)(=O)NCc2ccccn2)cc1NC(=O)c1ccccc1	99	101	103	111	106
Cc1cc([N+](=O)[O-])ccc1NC(=O)CCC(=O)N1CCCCCC1	102	103	104	96	107
COc1cc(/C=C2\N=C(C)OC2=O)cc(Cl)c1OC(C)=O	110	110	110	94	109
O=S1(=O)N=C(N2CCCc3ccccc32)c2ccccc21	99	104	96	94	89
C=CCn1c(=N)c(C(=O)OCC)cc2c(=O)n3cccc(C)c3nc21	16*[may fluoresce violet]	244*[may fluoresce violet]	102	x	u
Cc1ccc(OCC(=O)NNC(=O)C2CC(=O)N(c3ccc4c(c3)OCCO4)C2)cc1 (stereo not drawn)	89	89	99	87	89
Cc1cc(C)nc(N2CCN(C(=O)CCC(=O)Nc3nnc(C(C)C)s3)CC2)n1	47*[may fluoresce violet]	710*[may fluoresce violet]	89	22	u
COc1cccc(C(C(=O)NCC2CCCO2)N(C(=O)Cn2nnc3ccccc32)c2ccc(NC(C)=O)cc2)c1 (stereo not drawn)	54	204*[may fluoresce violet]	78	u	u
CCCCN1C2CCCC1CC(NC(=O)c1cccc(Cl)c1)C2 (stereo not drawn)	94	95	86	92	100
CC(=O)Nc1ccc(Nc2cc(C)nc3c(-c4ccc(Cl)cc4)cnn23)cc1	97	95	102	92	100
Cc1ccccc1OCC(=O)NCCN1CCCC1	14*[may fluoresce violet]	u	u	u	u
Cn1c(/C=C/c2ccccc2)nc2ccccc2c1=O	97	94	91	84	85
COc1ccc(NC(=O)CCN2CCN(S(=O)(=O)c3cc(Cl)ccc3OC)CC2)cc1	x	178*	101	38	111
COc1cc(/C=C2\C(=N)N3N=C(S(C)(=O)=O)SC3=NC2=O)ccc1OS(=O)(=O)c1ccccc1	18*[may fluoresce violet]	142	80	u	u
CN(C)CCCNC(=O)C(=O)Nc1cc2c3c(c1)CC(=O)N3CCC2	97	97	95	98	96
CCOC(=O)c1cc2c(=O)n3ccccc3nc2n(C(C)C)c1=NC(=O)c1ccco1	35*[may fluoresce violet]	257*[may fluoresce violet]	93	21	u
SMILES	RPL19A TOR yeast	MEP2 TOR yeast	LAP4 TOR yeast	AGP1 TOR yeast	CIT2-GFP yeast
Cc1cccc(N2CCN(c3ccc4cc(S(=O)(=O)N5CCCCC5)ccc4n3)CC2)c1C	27*[may fluoresce violet]	163	92	17	u
COc1ccccc1C1Nc2ccccc2NC2=C1C(=O)CC(C)(C)C2 (stereo not drawn)	38*[may fluoresce violet]	627*[may fluoresce violet]	95	u	u
CCOC(=O)c1cc2c(=O)n3cccc(C)c3nc2n(Cc2ccco2)c1=NC(=O)c1ccccc1	85	604*[may fluoresce violet]	106	20	u
COc1ccc(CN2CCN(c3ncccn3)CC2)c(C)c1C	89	189*	135	110	138
Cc1cccn2c(=O)c3cc(C(=O)NCc4ccc(F)cc4)c(=N)n(CC4CCCO4)c3nc12 (stereo not drawn)	99	101	99	82	92
O=C(CC1S/C(=N/N=C2CCCCCC2)NC1=O)Nc1ccccc1C(F)(F)F (stereo not drawn)	46*[may fluoresce violet]	182*[may fluoresce violet]	71	u	u
O=C1C2CC=CCC2C(=O)N1Nc1ccccc1 (stereo not drawn)	95	101	92	94	97
Cc1ccc(S(=O)(=O)N(C)C)cc1NC(=O)COC(=O)c1ccc2ccccc2n1	97	105	107	93	106
COc1ccccc1NC(=O)CC1C(=O)NCCN1C(=O)Nc1ccc(Cl)c(Cl)c1 (stereo not drawn)	67	470*[may fluoresce violet]	87	22	u
O=[N+]([O-])c1ncccc1OCc1ccc(-c2ccccc2)cc1	104	156	132	99	156*
COC(=O)c1ccc(OCC(=O)NC2CCCCCCC2)cc1	102	99	107	98	102
CCCn1c(=NC(=O)c2ccco2)c(C(=O)OCC)cc2c(=O)n3ccccc3nc21	91	95	91	81	95
CCn1c(=S)sc2c(=O)[nH]c(C)nc21	40*[may fluoresce violet]	298*[may fluoresce violet]	100	u	u
CCOC(=O)c1c(-c2ccccc2)oc2ccc(O)c(CN(C)C)c12	98	98	93	97	103
COC/C=C/C1=CC2=CC(=O)C(C)(OC(=O)C3CCCC3)C(=O)C2=CO1 (stereo not drawn)	83	175*[may fluoresce violet]	167*[may fluoresce violet]	8	u
Fc1ccc(C2Nc3cccc4cccc(c34)N2)cc1	106	202*	159*	97	137
O=c1oc2cc(Oc3ccc(C(F)(F)F)cc3[N+](=O)[O-])ccc2c2c1CCC2	103	96	91	100	104
CC(=O)NCCc1nc2cc(NC(=O)c3ccccc3Cl)ccc2n1C	101	101	90	96	102
COC(=O)c1c(C(=O)OC)c(-c2ccc(F)cc2)n2c1CS(=O)C2 (stereo not drawn)	104	118	99	101	104
Cc1nn(-c2ccccc2)c(C)c1C1C(C#N)=C(N)Oc2n[nH]c(C)c21 (stereo not drawn)	43*[may fluoresce violet]	317*[may fluoresce violet]	113	31	u
COc1cc(C)c(C)cc1S(=O)(=O)N1CCCCC1c1cccnc1 (stereo not drawn)	91	207*	115	96	69
CCOc1ccccc1C(=O)N(C)Cc1cc2cc(OC)ccc2[nH]c1=O	50	184*[may fluoresce violet]	98	u	u
CCc1cccc(NC(=O)COc2ccccc2)c1	21*[may fluoresce violet]	252*[may fluoresce violet]	95	u	u
Cc1ccc(-c2nc(C=Nc3ccccc3)c(O)o2)cc1	103	101	113	98	90
COCCOC(=O)c1c(NC(=O)CN2CCc3ccccc32)sc(C(N)=O)c1C	101	105	101	100	101
CN(C)/C=C1\C(=O)Nc2ccccc21	x	109	96	107	111
O=C(O)CNCC1COc2ccccc2O1 (stereo not drawn)	15*[may fluoresce violet]	256*[may fluoresce violet]	135	u	u
C=CCn1c(=N)c(C(=O)NCCCOC)cc2c(=O)n3cc(C)ccc3nc21	34*[may fluoresce violet]	775*[may fluoresce violet]	247*[may fluoresce violet]	u	u
COc1cccc(/C=N/NC(=O)c2ccoc2C)c1	62	322*[may fluoresce violet]	104	u	u

Source: PubChem (NMMLSC)
